This is an account of results in PubChem BioAssay (NCATS).

Values without a mark were called inactive. Inconclusive results are not listed. Calls of active or inactive are those of the source. Unless noted, the call rests on the fitted dose curve; in most records, active means well fitted curve in the direction sought with a large enough effect; inconclusive means small, poorly fitted or top-dose-only effect, or another doubt; inactive means no such curve, though single readings can be large; an effect the other way counts as inactive or inconclusive.

A short description of test [1]: qHTS for differential inhibitors of proliferation of Plasmodium falciparum line 7G8 (AID 1815).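 Further: parasite growth measured after three days of incubation.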 Further: potency means the concentration at half of the fitted maximal effect.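 On activity change, negative = inhibition: plate controls were vehicle wells for no effect and reference inhibitor wells for full effect.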 As to conditions: Plasmodium falciparum 7G8 proliferation inhibition; series mostly up to 28.7 µM. For orientation: qHTS replaces the single test concentration by a dilution series.
Test [2] can be described thus: qHTS for differential inhibitors of proliferation of Plasmodium falciparum line GB4 (AID 1816).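 Further: parasite growth measured after 72 h incubation.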 Further: potency means the concentration at half of the fitted maximal effect.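 On activity change, negative = inhibition: 0% = vehicle DMSO and -100% = reference inhibitor.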 As to conditions: Potency: Plasmodium falciparum GB4 proliferation inhibition; series mostly up to 28.7 µM.
A short description of test [3]: qHTS for differential inhibitors of proliferation of Plasmodium falciparum line 3D7 (AID 1876). Further: potency means the concentration at half of the fitted maximal effect.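 On activity, negative = inhibition: parasite growth measured after three days of culture; 0% = vehicle wells and -100% = reference inhibitor wells.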 The settings on record: P. falciparum 3D7 proliferation inhibition; series mostly up to 28.7 µM.
Test [4] in a line: qHTS for differential inhibitors of proliferation of Plasmodium falciparum line D10 (AID 1877).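 Further: parasites grown with compound for 72 h before DNA staining.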 Further: potency means the concentration at half of the fitted maximal effect.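 On activity change, negative = inhibition: plate controls were vehicle wells for no effect and reference inhibitor wells for full effect.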 The settings on record: series mostly up to 28.7 µM.
Test [5] can be described thus: qHTS for differential inhibitors of proliferation of Plasmodium falciparum line Dd2 (AID 1882). Further: nearly all actives have a fitted effect of over 65% in size. Further: potency means the concentration at half of the fitted maximal effect.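 On activity change, negative = inhibition: compound exposure of 72 h on infected erythrocytes; plate controls were DMSO vehicle for no effect and 0.29 µM artemisinin for full effect.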 As to conditions: Potency: Plasmodium falciparum Dd2 proliferation inhibition; series mostly up to 28.7 µM. The procedure, abridged:
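SYBR Green I DNA fluorescence read-out, ex 485/em 535 nm. Signals were normalized to 0.29 uM artemisinin and DMSO wells, then corrected using vehicle-only plates flanking each stack. Parasite growth ran 72 h in erythrocytes before lysis.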

The nature of test [6]: qHTS for differential inhibitors of proliferation of Plasmodium falciparum line HB3 (AID 1886).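 Further: parasites grown with compound for 72 h before SYBR Green readout.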 Further: potency means the concentration at half of the fitted maximal effect.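 On activity change, negative = inhibition: plate controls were vehicle for no effect and reference inhibitor for full effect.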 As to conditions: Potency: Plasmodium falciparum HB3 proliferation inhibition; series mostly up to 28.7 µM.
Test [7] has as its target Transient receptor potential cation channel subfamily V member 1 (Homo sapiens) (UniProt Q8NER1). Kind of test: HTS Assay for Compounds that Act as Enhancers of the Vanilloid Receptor 1 (AID 488979). Further: 0% is about no effect. As to conditions: TRPV1-expressing cells, enhancer of channel activity, stimulated with capsaicin at EC20; series mostly up to 41.7 µM. The procedure, abridged:
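Calcium influx kinetics via Fluo-8 (480/520 nm) in TRPV1-expressing cells, 2000/well cultured overnight at 35.5C. Compound-alone read 3 min (agonist phase), followed by EC20 capsaicin challenge for 2 min (enhancer phase).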

Test [8] addresses Thyrotropin receptor (Homo sapiens) (UniProt P16473). In words: qHTS Assay for Antagonists of the Thyroid Stimulating Hormone Receptor (AID 488980). Further: 0% is about no effect. The settings on record: TSHR-expressing cells, cAMP antagonist read-out; series mostly up to 57.5 µM. The procedure, abridged: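 TSHR-HEK293 cells; 70 uM RO 20-1724 PDE inhibitor; compound + EC80 TSH (4 nM final); anti-cAMP cryptate antibody/cAMP-d2 in lysis buffer, 30 min RT; HTRF 665/620 nm read.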

The nature of test [9]: qHTS for differential inhibitors of proliferation of Plasmodium falciparum line W2 (AID 1883).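 Further: parasites grown with compound for 72 h before lysis and staining.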 Further: potency means the concentration at half of the fitted maximal effect.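 On activity change, negative = inhibition: 0% = vehicle wells and -100% = control inhibitor wells.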 The settings on record: Potency: Plasmodium falciparum W2 proliferation inhibition; series mostly up to 28.7 µM.
The nature of test [10]: qHTS Assay for Modulators of Human Peripheral Myelin Protein 22 (PMP22) Expression/Activity (AID 1967; active means well fitted curve in the direction sought with a large enough effect in the signal ratio; the % refers to the signal ratio;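 further: 0% = untreated cells and 100% end not stated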). As to conditions: Cell-based PMP22 reporter, dual-color luciferase ratio, 0% = compound-free control cells, mouse Pmp22 promoter in mouse Schwann cells; series mostly up to 115 µM. The procedure, abridged: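 Mouse MSC80 Schwann line, Pmp22 promoter–CBG68 reporter, EF-alpha–CBR internal control. 24h compound exposure, 37 °C/5% CO2, DMEM + 10% FBS. Readout: corrected green/red luminescence ratio, normalized to untreated cells; concentration-response curves fitted and classified.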

For test [11], the target named is Ferritin light chain (Equus caballus) (UniProt P02791). In words: qHTS Validation Assay for Identification of Novel General Anesthetics (AID 2323). Further: on the % scale 0 is the no-effect control and ±100 the full control effect. As to conditions: horse apoferritin, anesthetic-site fluorescent probe displacement; series mostly up to 76.9 µM. In short, it runs like this: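 10 uM horse-spleen apoferritin + 1-AMA (50% saturated, PBS); cpd pin-transferred, 10 min RT. Ex 380/Em 535 nm endpoint. Activity normalized between free 1-AMA and 1-AMA/apoferritin; 4-parameter Hill fit of concentration-response.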
Chain of Ferritin light chain (Equus caballus) (P02791 2-175 limits assumed): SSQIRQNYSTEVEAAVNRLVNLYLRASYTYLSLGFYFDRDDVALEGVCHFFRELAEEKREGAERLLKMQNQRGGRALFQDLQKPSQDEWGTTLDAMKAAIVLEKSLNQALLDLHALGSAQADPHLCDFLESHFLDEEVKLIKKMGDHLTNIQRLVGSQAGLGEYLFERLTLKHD

Test [12] deals with Ubiquitin carboxyl-terminal hydrolase 1 (Homo sapiens) (UniProt O94782). Kind of test: Inhibitors of USP1/UAF1: Pilot qHTS (AID 504865).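 Further: rhodamine fluorescence freed from ubiquitin-rhodamine substrate followed over time; top concentration of the series differs between compounds; on the % scale 0 is the no-effect control and ±100 the full control effect; nearly all actives have a fitted effect of over 35% in size.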 The settings on record: purified USP1/UAF1, Ub-rhodamine cleavage fluorescence; series mostly up to 54.9 µM. In short, it runs like this: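 1nM USP1/UAF1 + cpd, 15 min RT; start w/ Ub-Rho 150nM final; kinetic FL 480/540 nm, 6 reads q60 s. Buffer 50mM HEPES pH 7.8, 0.5mM EDTA, 1mM TCEP, 0.01% Tween-20, 0.1 mg/ml BSA.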
Chain of Ubiquitin carboxyl-terminal hydrolase 1 (Homo sapiens) (O94782 whole entry, looked up): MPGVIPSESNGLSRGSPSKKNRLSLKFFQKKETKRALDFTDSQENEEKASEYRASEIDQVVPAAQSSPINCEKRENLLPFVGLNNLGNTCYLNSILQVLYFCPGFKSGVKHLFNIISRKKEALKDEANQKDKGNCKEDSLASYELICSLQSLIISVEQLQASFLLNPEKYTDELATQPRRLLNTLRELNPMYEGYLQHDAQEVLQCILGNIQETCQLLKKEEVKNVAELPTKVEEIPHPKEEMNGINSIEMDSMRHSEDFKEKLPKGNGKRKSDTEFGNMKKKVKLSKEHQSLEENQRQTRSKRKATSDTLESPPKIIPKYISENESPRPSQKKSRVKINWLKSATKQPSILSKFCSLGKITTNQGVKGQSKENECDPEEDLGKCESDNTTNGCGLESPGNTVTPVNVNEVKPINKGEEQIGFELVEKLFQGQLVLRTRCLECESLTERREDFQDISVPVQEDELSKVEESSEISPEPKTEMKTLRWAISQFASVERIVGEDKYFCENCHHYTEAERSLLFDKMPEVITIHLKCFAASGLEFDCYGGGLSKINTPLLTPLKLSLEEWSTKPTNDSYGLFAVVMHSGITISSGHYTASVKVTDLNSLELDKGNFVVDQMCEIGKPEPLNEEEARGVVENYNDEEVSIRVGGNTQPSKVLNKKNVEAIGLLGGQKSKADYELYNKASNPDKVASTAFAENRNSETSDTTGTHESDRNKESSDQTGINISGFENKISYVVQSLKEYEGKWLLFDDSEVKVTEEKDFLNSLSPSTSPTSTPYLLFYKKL

Test [13] deals with Guanine nucleotide-binding protein G(i) subunit alpha-1 (Homo sapiens) (UniProt P63096). In words: qHTS Assay for Inhibitors of RGS12 GoLoco Motif Activity (Green Fluorophore) (AID 879).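 Further: 0% = labeled peptide with Gαi1 and full inhibition = labeled peptide alone without protein; negative values mean loss of peptide binding seen as reduced polarization.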 The settings on record: Galphai1/FITC-RGS12 GoLoco peptide, fluorescence polarization; series mostly up to 57.1 µM. The procedure, abridged: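 Fluorescence polarization assay: 50 nM Gαi1 with 10 nM FITC-labeled RGS12 GoLoco peptide in 10 mM Tris pH 7.5, 150 mM NaCl, 0.1 mM GDP, 0.05% NP40, 10 min at room temperature with compound.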
Chain of Guanine nucleotide-binding protein G(i) subunit alpha-1 (Homo sapiens) (P63096 whole entry, looked up): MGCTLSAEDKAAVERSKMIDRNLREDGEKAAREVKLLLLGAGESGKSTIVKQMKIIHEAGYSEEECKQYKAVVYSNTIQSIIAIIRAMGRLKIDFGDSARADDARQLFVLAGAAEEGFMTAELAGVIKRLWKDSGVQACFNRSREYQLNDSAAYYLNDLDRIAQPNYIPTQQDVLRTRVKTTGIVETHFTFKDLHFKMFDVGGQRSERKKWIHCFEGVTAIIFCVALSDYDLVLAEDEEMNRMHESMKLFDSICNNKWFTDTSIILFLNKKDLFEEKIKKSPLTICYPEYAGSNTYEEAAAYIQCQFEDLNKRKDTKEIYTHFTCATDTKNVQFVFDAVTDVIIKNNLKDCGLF

Test [14] deals with Pyruvate kinase (Leishmania mexicana) (UniProt Q27686). In words: qHTS Validation Assay for Inhibitors of Leishmania Mexicana Pyruvate Kinase (AID 945).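 Further: 0% = DMSO only neutral control wells.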 As to conditions: purified L. mexicana pyruvate kinase, enzyme activity, E451W mutant enzyme; series mostly up to 57.5 µM. In short, it runs like this: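 Pyruvate kinase activity of E451W LmPYK (0.2 nM) was followed as ATP output after 1 h at room temperature with 0.5 mM PEP and 0.1 mM ADP, detected by PKLight luminescence.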
Chain of Pyruvate kinase (Leishmania mexicana) (Q27686 2-499 E452W): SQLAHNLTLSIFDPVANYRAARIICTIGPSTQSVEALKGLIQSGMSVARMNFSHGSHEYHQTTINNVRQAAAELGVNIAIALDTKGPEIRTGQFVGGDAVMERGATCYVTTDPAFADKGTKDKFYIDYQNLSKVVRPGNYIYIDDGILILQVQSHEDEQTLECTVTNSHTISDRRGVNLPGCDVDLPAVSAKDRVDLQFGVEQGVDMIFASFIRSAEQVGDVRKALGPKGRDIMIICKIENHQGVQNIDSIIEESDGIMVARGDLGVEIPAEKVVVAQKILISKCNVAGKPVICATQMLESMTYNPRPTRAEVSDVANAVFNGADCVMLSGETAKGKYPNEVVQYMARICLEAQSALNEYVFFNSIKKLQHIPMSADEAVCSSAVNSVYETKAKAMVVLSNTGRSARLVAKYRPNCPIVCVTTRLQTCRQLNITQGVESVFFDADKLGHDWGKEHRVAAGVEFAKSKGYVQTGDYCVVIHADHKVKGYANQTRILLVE

For test [15], the target named is Pyruvate kinase PKM (Homo sapiens) (UniProt P14618). In words: qHTS Assay for Activators of Human Muscle Pyruvate Kinase (AID 954; active means well fitted curve in the direction sought with a large enough effect, not every such curve was filed as active;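 further: 0% = uninhibited enzyme and -100% = no enzyme or full thiadiazolimine inhibition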). The settings on record: purified human muscle pyruvate kinase, luciferase-coupled luminescence, 1 h; series mostly up to 57.5 µM. The procedure, abridged: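 Luminescence from a luciferase ATP-detection/stop reagent reported PKM2 activity. Reactions contained 0.1 nM purified human enzyme, 0.5 mM PEP, 0.1 mM ADP and 7 mM MgCl2 at pH 7.2, run 1 h at RT.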
Chain of Pyruvate kinase PKM (Homo sapiens) (P14618 whole entry, looked up): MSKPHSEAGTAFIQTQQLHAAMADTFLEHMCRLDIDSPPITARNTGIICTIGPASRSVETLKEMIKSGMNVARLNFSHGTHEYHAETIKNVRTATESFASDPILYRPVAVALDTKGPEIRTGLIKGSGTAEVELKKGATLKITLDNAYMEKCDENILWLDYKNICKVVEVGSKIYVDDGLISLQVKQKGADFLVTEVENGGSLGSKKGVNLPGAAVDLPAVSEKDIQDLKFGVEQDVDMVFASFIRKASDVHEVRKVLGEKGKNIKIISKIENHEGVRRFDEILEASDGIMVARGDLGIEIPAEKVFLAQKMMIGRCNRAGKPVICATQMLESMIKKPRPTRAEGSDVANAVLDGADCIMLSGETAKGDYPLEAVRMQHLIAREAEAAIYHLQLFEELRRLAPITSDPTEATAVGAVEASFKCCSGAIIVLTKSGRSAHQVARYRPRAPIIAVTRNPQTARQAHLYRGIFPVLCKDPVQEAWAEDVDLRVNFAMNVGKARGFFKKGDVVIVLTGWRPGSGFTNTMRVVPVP

Test [16] concerns the target Alpha-galactosidase A (Homo sapiens) (UniProt P06280). In words: Counterscreen for Glucocerebrosidase Inhibitors: qHTS Assay for Human alpha-Galactosidase at pH 4.5 (AID 992). Further: 0% is about no effect. As to conditions: purified enzyme, fluorogenic substrate; series mostly up to 76.9 µM. The procedure, abridged: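 Enzyme at 2 nM final was combined with compound (0.7 nM to 77 uM) and 80 uM 4-methylumbelliferyl alpha-D-galactopyranoside in 50 mM citric acid, 0.005% Tween-20, pH 4.5. After 20 min at room temperature, fluorescence was read (Ex 365/Em 440 nm); AC50 came from Hill fits.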
A general note: The purpose of a counterscreen is to sort out artefacts and off-target activity.

Test [17] addresses alpha-glucosidase (Oryza sativa, rice) (UniProt Q653V4). In words: Counterscreen for Glucocerebrosidase Inhibitors: qHTS Assay for Rice alpha-Glucosidase at pH 5.0 (AID 997).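 Further: 0% = full activity with enzyme and -100% = basal without enzyme.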 The settings on record: rice alpha-glucosidase enzyme activity; series mostly up to 76.9 µM. The procedure, abridged:
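Rice alpha-glucosidase (4 nM final) with 400 uM 4-methylumbelliferyl-alpha-D-glucopyranoside in citrate buffer pH 5.0, 20 min at room temperature, stopped at pH 10; fluorescence 365/440 nm, compounds 0.7 nM–77 uM, AC50 from Hill fits.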

Test [18] can be described thus: AP1 Signaling Pathway (AID 357; active means well fitted curve in either direction with a large enough effect, not every such curve was filed as active;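 further: ME-180 reporter cells stimulated with EGF at its EC50 level; on the % scale 0 is the no-effect control and ±100 the full control effect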). The settings on record: ME-180 AP-1-bla reporter, EGF-induced, beta-lactamase ratio, 5 h; at 7.69 µM (top of the series) unless noted. The procedure, abridged: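 Titration-series screen for positive or negative modulators of EC50 EGF-induced signaling in ME-180 cells carrying an AP-1-driven beta-lactamase reporter. After 5 hours at 37 degrees Celsius, CCF4 460nm/530nm emission ratio gave %Activity; AC50 values derived.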

A short description of test [19]: Stat Signaling Pathway (AID 446; active means well fitted curve in either direction with a large enough effect, not every such curve was filed as active;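 further: ME-180 cervical cancer cells given 40 pM IL-6 alongside compound; SIE-controlled beta-lactamase reporter measured as 460/530 nm FRET emission ratio; on the % scale 0 is the no-effect control and ±100 the full control effect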). The settings on record: ME-180 (cervical carcinoma) SIE beta-lactamase reporter, IL-6 stimulated, 5 h; at 7.69 µM (top of the series) unless noted. The procedure, abridged:
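ME-180 SIE-bla cells; overnight plating; cpd + IL-6 40 pM, 5 h, 37 C; LiveBLAzer 2.5 h RT; 460/530 nm emission ratio. Normalized to 300 pM IL-6 and 125 nM JAK inhibitor controls.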

Chain of Alpha-galactosidase A (Homo sapiens) (P06280 whole entry, looked up): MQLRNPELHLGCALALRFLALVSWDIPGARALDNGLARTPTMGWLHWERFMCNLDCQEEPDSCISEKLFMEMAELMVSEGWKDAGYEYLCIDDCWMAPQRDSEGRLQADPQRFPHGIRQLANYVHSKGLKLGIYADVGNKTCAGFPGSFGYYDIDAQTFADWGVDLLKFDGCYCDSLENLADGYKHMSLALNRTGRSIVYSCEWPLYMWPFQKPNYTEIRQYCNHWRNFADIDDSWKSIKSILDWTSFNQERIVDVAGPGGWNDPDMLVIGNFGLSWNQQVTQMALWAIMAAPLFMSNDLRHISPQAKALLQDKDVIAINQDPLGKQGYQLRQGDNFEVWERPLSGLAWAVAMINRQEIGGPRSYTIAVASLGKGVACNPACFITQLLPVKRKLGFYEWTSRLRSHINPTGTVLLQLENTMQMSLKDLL
Chain of Thyrotropin receptor (Homo sapiens) (P16473 whole entry, looked up): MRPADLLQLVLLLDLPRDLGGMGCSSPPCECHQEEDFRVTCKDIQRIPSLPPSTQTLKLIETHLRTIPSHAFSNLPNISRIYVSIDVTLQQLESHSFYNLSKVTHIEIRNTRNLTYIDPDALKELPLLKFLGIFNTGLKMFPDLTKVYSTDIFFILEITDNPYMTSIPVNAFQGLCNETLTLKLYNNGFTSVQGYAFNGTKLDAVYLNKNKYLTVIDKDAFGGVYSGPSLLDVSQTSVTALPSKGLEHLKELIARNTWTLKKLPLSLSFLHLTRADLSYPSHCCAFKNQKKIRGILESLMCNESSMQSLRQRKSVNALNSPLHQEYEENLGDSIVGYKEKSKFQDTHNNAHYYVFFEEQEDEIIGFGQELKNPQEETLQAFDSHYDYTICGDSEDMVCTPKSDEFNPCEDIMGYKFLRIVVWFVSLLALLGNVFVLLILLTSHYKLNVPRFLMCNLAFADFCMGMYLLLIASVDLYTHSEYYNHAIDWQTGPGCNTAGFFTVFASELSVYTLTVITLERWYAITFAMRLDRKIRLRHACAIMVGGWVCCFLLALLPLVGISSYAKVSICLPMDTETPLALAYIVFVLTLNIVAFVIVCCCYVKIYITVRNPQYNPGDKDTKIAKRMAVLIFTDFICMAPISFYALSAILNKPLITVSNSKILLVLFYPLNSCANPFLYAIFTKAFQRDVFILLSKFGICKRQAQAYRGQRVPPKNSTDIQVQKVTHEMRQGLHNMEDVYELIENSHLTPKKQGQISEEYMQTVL
Chain of Transient receptor potential cation channel subfamily V member 1 (Homo sapiens) (Q8NER1 whole entry, looked up): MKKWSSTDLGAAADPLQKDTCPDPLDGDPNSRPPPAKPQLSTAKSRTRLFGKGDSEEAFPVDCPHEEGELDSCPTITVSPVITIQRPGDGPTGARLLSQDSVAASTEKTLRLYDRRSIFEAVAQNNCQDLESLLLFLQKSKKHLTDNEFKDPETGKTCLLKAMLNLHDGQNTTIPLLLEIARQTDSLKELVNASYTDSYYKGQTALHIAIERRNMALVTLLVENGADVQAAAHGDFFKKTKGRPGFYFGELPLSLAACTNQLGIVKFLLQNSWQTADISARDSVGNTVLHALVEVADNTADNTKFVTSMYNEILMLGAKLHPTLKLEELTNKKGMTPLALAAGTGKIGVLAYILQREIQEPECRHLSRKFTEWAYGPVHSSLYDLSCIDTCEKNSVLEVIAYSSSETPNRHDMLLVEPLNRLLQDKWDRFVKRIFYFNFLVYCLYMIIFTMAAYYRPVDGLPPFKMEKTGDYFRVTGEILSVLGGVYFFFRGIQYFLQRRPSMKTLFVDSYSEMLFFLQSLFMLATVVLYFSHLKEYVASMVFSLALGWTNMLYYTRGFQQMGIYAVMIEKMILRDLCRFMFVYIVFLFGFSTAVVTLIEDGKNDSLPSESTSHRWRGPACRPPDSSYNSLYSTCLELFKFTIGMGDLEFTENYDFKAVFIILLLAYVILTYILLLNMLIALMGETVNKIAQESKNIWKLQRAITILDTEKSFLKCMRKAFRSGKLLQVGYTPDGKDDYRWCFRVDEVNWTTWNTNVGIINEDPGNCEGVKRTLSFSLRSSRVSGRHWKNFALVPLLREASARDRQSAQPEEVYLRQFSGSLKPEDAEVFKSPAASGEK

Consider `CC(C)C1NC(=O)[C@H](CCCCN)NC(=O)[C@@H](Cc2c[nH]c3ccccc23)NC(=O)[C@H](Cc2ccc(O)cc2)NC(=O)[C@H](C)N(C)C(=O)[C@H](Cc2ccccc2)NC1=O` (stereo partly drawn), for which the Potency entry in test [1], in test [2], in [3], in test [4], in test [5] and in test [6] was “inactive” each time. Further, the outcome in [7] and in test [8] was inactive.

`NCC1OC(O[C@@H]2[C@H](O)[C@@H](OC3C(O)C(N)CC(N)C3OC3OC(CO)C(O)C(O)C3N)O[C@@H]2CO)C(N)C(O)C1O` (stereo partly drawn): the Potency entry in test [1], in test [2], in test [3], in test [4], in test [5] and in test [9] was “inactive” in each case. Also, the Potency result in test [6] is “inactive”. For the same molecule, the outcome in test [10] and in test [11] was inactive.

Regarding `C[C@]12CCC(=O)C=C1CC[C@@H]1C2[C@@H](O)C[C@@]2(C)[C@H]1CC[C@]2(O)C(=O)CO` (stereo partly drawn), the Potency result in test [2], in test [3], in test [4], in test [5], in [9] and in test [6] was “inactive” in each case. The Potency entry in test [12] was “inactive”. For the same molecule, the outcome in [10] and in [11] was inactive.

Turning to `Nc1nc(SCc2ccc([N+](=O)[O-])cc2)c2ncn([C@@H]3O[C@H](CO)[C@H](O)[C@H]3O)c2n1`, the Potency result in [4] is “inactive”. In addition, in [8], the outcome was inactive.

As for `OC[C@H]1O[C@@H](n2cnc3c(NCCc4ccccc4)ncnc32)[C@H](O)[C@H]1O`, the result in test [13], in test [15], in [16], in test [17], in test [10] and in test [11] was inactive. Also, the outcome in [7] and in test [8] was inactive. For the same molecule, the Potency entry in test [14], in test [1], in [2], in test [3], in test [4] and in test [5] was “inactive” each time. In test [6], the Potency entry was “inactive”.

Regarding `CC(N)=NCCCC(N)C(=O)O` (stereo not drawn), the Potency result in [1], in [2], in test [3], in test [4], in test [5] and in test [9] was “inactive” throughout. Also, the Potency result in test [6] was “inactive”. For the same molecule, the result in [10], in [11] and in [7] was inactive.

For the molecule `NCCNC(=O)c1ccc(Cl)cc1`, the activity change, negative = inhibition in test [18] is -4.17% [at 38 µM]. In addition, the activity, negative = inhibition in [19] was -2.11% [at 38 µM]. The molecule was called inactive in test [13], in [15], in [16], in [17] and in [11]. Further, the Potency result in [14], in [1], in test [2], in test [3], in test [4] and in test [5] was “inactive” in each case. Besides, the Potency result in [9] and in test [6] was “inactive” each time.

In the case of `CC(=O)[C@@]1(O)CC[C@H]2C3CCC4=CC(=O)CC[C@]4(C)C3CC[C@@]21C` (stereo partly drawn), the Potency entry in test [4] and in test [5] was “inactive” each time. For the same molecule, the outcome in test [10], in test [11] and in test [7] was inactive.

Turning to `NC(=O)C1=CN(C2OC(COP(=O)(O)OP(=O)(O)OC[C@H]3O[C@@H](n4cnc5c(N)ncnc54)[C@H](OP(=O)(O)O)[C@H]3O)C(O)C2O)C=CC1` (stereo partly drawn), the Potency result in test [1], in test [2], in [3], in test [4], in test [5] and in [9] was “inactive” each time. Besides, in test [6], the Potency entry was “inactive”. Also, the outcome in test [11] was inactive.

Regarding `N=C(N)SCCc1cccc(CCSC(=N)N)c1`, the activity change, negative = inhibition in test [18] is 7.41% [at 38 µM]. Moreover, the activity, negative = inhibition in [19] was 0.643% [at 38 µM]. Besides, the outcome in test [13], in test [15], in [16], in [17], in test [10] and in test [11] was inactive. In addition, the outcome in test [7] was inactive. Further, the Potency result in test [14] is “inactive”. For the same molecule, the Potency was 6.31 µM (active) in test [1]; 2.24 µM (active) in test [2]; 3.16 µM (active) in test [3]; 10 µM (active) in test [4]; 7.08 µM (active) in test [5]; 1 µM (active) in test [9]. In addition, the Potency in test [6] is 8.91 µM (active).

Take `COc1cc(=O)n(C)c2c(OCC(O)C(C)(C)O)cccc12` (stereo not drawn): the Potency result in [1], in [2], in test [3], in test [4], in test [5] and in test [9] was “inactive” each time. For the same molecule, the Potency entry in [6] is “inactive”. Besides, the outcome in test [10] and in test [11] was inactive.

For `O=C(Cc1ccc(Cl)c(Cl)c1)OCCN1CCCC1`, the activity change, negative = inhibition in [18] was 17.4% [at 38 µM]. Further, the activity, negative = inhibition in [19] is 15.9% [at 38 µM]. The result in [13], in test [15], in [16], in test [17], in test [10] and in test [11] was inactive. For the same molecule, the Potency entry in test [14], in test [1], in [2], in test [3], in test [4] and in test [5] was “inactive” each time. Besides, the Potency result in test [9] and in test [6] was “inactive” throughout.
